Assay [1] can be described thus: antimalarial activity against Dd2 strain (AID 2302;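 active means growth inhibition above 50% at the single 2 µM test dose, taken to imply half-maximal potency below 2 µM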;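 further: 0% = DMSO untreated growth and 100% = chloroquine plus artemisinin killed control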). As to conditions: P. falciparum Dd2 in RBCs, LDH growth readout, 72 h; at 2 µM; hits give high values.
The nature of assay [2]: HepG2 cytotoxicity, primary screen, cytotoxicity control for P. falciparum antimalarial project, cell-based, ATP luminescence (AID 2303;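 active means inhibition above 50%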;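 further: 0% = DMSO wells and 100% = digitonin-killed cells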). The conditions noted are these: HepG2 viability, 24-48 h, at 10 µM, hits give high values.
In assay [3] the target is L-lactate dehydrogenase (Plasmodium falciparum (isolate CDC / Honduras)) (UniProt Q27743). Kind of assay: PfLDH activity inhibition – cell lysate, 3D7 strain, counter-screen for P. falciparum growth inhibition project (AID 2304).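 Further: 0% = vehicle and 100% = reference inhibitor.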 The conditions noted are these: P. falciparum 3D7 crude extract, LDH APAD/NBT absorbance; at 2 µM; hits give high values. On the technique in general: A counterscreen serves to expose hits that act by an unwanted route or on another target.
L-lactate dehydrogenase (Plasmodium falciparum (isolate CDC / Honduras)), sequence (Q27743 whole entry, looked up): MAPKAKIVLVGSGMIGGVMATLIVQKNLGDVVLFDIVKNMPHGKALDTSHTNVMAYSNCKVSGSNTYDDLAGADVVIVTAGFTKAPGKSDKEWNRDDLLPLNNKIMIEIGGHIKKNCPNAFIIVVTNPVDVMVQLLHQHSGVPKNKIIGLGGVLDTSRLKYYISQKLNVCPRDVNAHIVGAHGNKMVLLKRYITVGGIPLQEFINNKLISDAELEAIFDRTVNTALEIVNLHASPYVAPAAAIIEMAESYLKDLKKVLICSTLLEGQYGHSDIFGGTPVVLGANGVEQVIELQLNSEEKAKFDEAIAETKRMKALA

A short description of assay [4]: inhibition of 3D7 malaria parasite growth – strain 3D7 (AID 2306).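 Further: 0% = DMSO wells and 100% = chloroquine plus artemisinin control wells.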 The conditions noted are these: P. falciparum 3D7 erythrocytic growth, LDH absorbance, 72 h; at 2 µM; hits give high values.
Assay [5] has as its target Calcium-dependent protein kinase 1 (Plasmodium falciparum (isolate 3D7)) (UniProt P62344). The assay can be described thus: PfCDPK1 kinase inhibitors, biochemical, TCAMS library (AID 1159585; cut-off not given, nearly all actives have IC50 up to about 0.98 µM;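 further: inhibitors leave more ATP so luminescence rises with inhibition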). The conditions noted are these: recombinant PfCDPK1, Kinase-Glo ATP depletion luminescence. For orientation: Kinase-Glo measures the ATP left after a reaction by luminescence.
The target of assay [6] is Plasmodium falciparum protein kinase 6 (PK6, PF3D7_1337100) (UniProt Q8IDW1). Kind of assay: PfPK6 kinase inhibitors, biochemical, TCAMS library (AID 1159586). The conditions noted are these: recombinant PfPK6, Kinase-Glo ATP depletion luminescence.
Plasmodium falciparum protein kinase 6 (PK6, PF3D7_1337100), sequence (Q8IDW1 1-305): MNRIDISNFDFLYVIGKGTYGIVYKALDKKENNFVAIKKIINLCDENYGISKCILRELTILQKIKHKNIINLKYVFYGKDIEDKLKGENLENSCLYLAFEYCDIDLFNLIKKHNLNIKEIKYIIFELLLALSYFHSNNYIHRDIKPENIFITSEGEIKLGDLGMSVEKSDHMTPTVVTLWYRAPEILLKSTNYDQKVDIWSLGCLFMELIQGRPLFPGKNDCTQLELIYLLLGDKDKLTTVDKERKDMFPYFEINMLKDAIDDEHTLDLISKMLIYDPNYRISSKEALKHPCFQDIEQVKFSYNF
Assay [7] addresses Protein kinase 7 (PK7), Plasmodium falciparum 3D7 (PF3D7_0213400) (UniProt Q7YTF7). The assay can be described thus: inhibition of Plasmodium PK7 catalytic activity – biochemical, TCAMS antimalarial set, Kinase-Glo luminescence (AID 1159587). As to conditions: recombinant PfPK7, Kinase-Glo ATP depletion luminescence.
Assay [8] has as its target Calcium-dependent protein kinase 4 (Plasmodium falciparum (isolate 3D7)) (UniProt Q8IBS5). The assay can be described thus: PfCDPK4 kinase inhibitors, biochemical, TCAMS library (AID 1159588; cut-off not given, nearly all actives have IC50 up to about 0.91 µM). As to conditions: recombinant PfCDPK4, Kinase-Glo ATP depletion luminescence.

The structures appear in SMILES notation. Values without a mark were called inactive. For some of these results: Results with a measured potency or affinity are listed apart. Calls of active or inactive are those of the source. Unless noted, how the calls were made is not given here.

Protein kinase 7 (PK7), Plasmodium falciparum 3D7 (PF3D7_0213400), sequence (Q7YTF7 1-343): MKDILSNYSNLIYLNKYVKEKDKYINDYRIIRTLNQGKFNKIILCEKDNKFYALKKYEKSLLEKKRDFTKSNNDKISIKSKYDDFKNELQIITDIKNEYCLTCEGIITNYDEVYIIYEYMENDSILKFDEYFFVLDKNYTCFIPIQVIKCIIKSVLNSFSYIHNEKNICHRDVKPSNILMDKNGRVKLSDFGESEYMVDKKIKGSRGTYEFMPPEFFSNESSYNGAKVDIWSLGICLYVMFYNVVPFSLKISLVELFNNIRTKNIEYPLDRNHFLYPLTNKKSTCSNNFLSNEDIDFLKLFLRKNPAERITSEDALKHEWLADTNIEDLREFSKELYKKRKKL
Calcium-dependent protein kinase 4 (Plasmodium falciparum (isolate 3D7)), sequence (Q8IBS5 whole entry, looked up): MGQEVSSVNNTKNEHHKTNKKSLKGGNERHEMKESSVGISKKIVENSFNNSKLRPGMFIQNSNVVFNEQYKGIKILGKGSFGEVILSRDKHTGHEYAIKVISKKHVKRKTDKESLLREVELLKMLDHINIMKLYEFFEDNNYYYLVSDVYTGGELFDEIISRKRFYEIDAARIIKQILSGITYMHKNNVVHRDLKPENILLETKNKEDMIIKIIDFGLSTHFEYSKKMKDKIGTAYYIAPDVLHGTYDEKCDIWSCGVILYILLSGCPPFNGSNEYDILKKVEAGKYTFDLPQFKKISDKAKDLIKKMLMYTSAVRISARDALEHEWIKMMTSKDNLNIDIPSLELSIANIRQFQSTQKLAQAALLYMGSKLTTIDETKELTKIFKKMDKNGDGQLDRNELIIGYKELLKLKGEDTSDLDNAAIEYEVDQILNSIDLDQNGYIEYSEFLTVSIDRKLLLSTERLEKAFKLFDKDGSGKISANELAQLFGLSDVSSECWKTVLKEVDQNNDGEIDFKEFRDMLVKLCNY
Calcium-dependent protein kinase 1 (Plasmodium falciparum (isolate 3D7)), sequence (P62344 whole entry, looked up): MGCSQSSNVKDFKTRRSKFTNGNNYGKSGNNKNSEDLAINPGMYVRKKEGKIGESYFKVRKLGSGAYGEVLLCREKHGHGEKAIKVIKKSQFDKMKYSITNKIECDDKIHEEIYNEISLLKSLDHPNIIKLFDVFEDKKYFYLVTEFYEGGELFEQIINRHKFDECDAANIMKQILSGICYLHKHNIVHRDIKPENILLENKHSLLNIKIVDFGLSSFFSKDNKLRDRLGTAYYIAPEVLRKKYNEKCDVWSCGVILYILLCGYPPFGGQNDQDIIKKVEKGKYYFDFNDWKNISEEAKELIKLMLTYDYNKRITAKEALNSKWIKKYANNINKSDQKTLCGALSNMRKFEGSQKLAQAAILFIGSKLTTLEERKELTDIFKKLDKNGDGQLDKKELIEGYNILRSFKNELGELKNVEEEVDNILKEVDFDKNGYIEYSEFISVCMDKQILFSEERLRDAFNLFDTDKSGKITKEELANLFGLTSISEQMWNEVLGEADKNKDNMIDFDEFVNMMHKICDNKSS

As for `FC(F)(F)c1ccc2c(NCCNc3ccnc4cc(C(F)(F)F)ccc34)ccnc2c1`, the growth inhibition was 100% (active) in assay [1] and 101% (active) in assay [4]. In addition, the inhibition – broadly, the drop in the measured response relative to a control, in per cent – is 21% in assay [2] and 1% in assay [3]. The outcome in assay [5], in assay [6], in assay [7] and in assay [8] was inactive.
With `Cc1cccc(NC(=O)NCc2ccccc2)n1`, the growth inhibition is 2% in assay [1] and 97% (active) in assay [4]. For the same compound, the inhibition in assay [2] is 14%; in assay [3], -2%. The outcome in assay [5], in assay [6], in assay [7] and in assay [8] was inactive.
As for `Cc1[nH]c(C)c(-c2ccc(Nc3ccc(C(F)(F)F)cn3)cc2)c(=O)c1Br`, the growth inhibition in assay [1] is 98% (active); in assay [4] it was 99% (active). Also, the inhibition in assay [2] is 30%; in assay [3], -2%. In addition, the result in assay [5], in assay [6], in assay [7] and in assay [8] was inactive.
As to `COc1ccccc1C1CC(c2ccccc2)=NN1C(=O)c1ccco1` (stereo not given), the growth inhibition in assay [1] is 95% (active); in assay [4] it was 97% (active). The inhibition in assay [2] is 12%; in assay [3] it was -2%. In addition, the result in assay [5], in assay [6], in assay [7] and in assay [8] was inactive.
On to `COc1ccc(N2CCN(C(CNC(=O)C3CCCCC3)c3ccc4c(c3)OCO4)CC2)cc1` (stereo not given), for which the growth inhibition in assay [1] was 83% (active); in assay [4], 92% (active). Further, the inhibition in assay [2] is 1%; in assay [3], -1%. The result in assay [5], in assay [6], in assay [7] and in assay [8] was inactive.
As for `OCC1CCN(Cc2ccc(-c3cccc(-c4nc5ccc(C(F)(F)F)cc5[nH]4)c3)cc2)CC1`, the growth inhibition in assay [1] is 73% (active); in assay [4], 99% (active). Further, the inhibition is 19% in assay [2] and -4% in assay [3]. For the same compound, the outcome in assay [5], in assay [6], in assay [7] and in assay [8] was inactive.
In the case of `CCN(CC)CCCN(C(=O)Nc1ccc(C#N)cc1)c1nc(-c2ccc(F)cc2)cs1`, the growth inhibition in assay [1] was 68% (active); in assay [4], 99% (active). The results for the inhibition in assay [2] and in assay [3] were 36% and 0%, respectively. Also, the result in assay [5], in assay [6], in assay [7] and in assay [8] was inactive.
Regarding `O=C(C=Cc1cccs1)N(CCCn1ccnc1)c1nc2ccc(F)cc2s1`, the growth inhibition was 28% in assay [1] and 98% (active) in assay [4]. The inhibition in assay [2] and in assay [3] was -1% each time. For the same compound, the result in assay [5], in assay [6], in assay [7] and in assay [8] was inactive.
For `CC(C)(C)c1ccc(C(=O)NC2CCC(CCN3CCc4ccc(S(C)(=O)=O)cc4CC3)CC2)cc1C(F)(F)F` (stereo not given), the results for the growth inhibition in assay [1] and in assay [4] were 11% and 88% (active), respectively. Further, the inhibition in assay [2] is 54% (active); in assay [3], -8%. Further, the outcome in assay [5], in assay [6], in assay [7] and in assay [8] was inactive.
`O=C(Cc1cccc(Cl)c1)Nc1cccc(-c2c[nH]c3nc(Nc4ccccc4)ncc23)c1`: the figures for the growth inhibition in assay [1] and in assay [4] were 70% (active) and 99% (active), respectively. Also, the inhibition in assay [2] was 5%; in assay [3], -2%. The result in assay [5], in assay [6], in assay [7] and in assay [8] was inactive.
With `Nc1ccc(-c2nc3ccc(-c4ccc5nc(-c6ccc(N)cc6)[nH]c5c4)cc3[nH]2)cc1`, the growth inhibition in assay [1] is 96% (active); in assay [4] it was 101% (active). Further, the inhibition in assay [2] was 45%; in assay [3], 6%. Besides, the result in assay [5], in assay [6], in assay [7] and in assay [8] was inactive.
Consider `CC(C)(C)c1nn(-c2ccccc2)c2[nH]c(=O)c(CNC3CCCC3)cc12`, for which the growth inhibition in assay [1] is 70% (active); in assay [4], 100% (active). The figures for the inhibition in assay [2] and in assay [3] were 7% and 5%, respectively. Besides, the result in assay [5], in assay [6], in assay [7] and in assay [8] was inactive.
Consider `COc1cc(C(=O)N2CCOC(CCN3CCc4c(c5ccccc5n4C)C3)(c3ccc(Cl)c(Cl)c3)C2)cc(OC)c1OC` (stereo not given), for which the growth inhibition in assay [1] was 68% (active); in assay [4] it was 87% (active). The inhibition is 16% in assay [2] and -4% in assay [3]. The result in assay [5], in assay [6], in assay [7] and in assay [8] was inactive.
For `O=C(NCCCCCN1CCC(c2c[nH]c3ccccc23)CC1)Nc1ccc(Cl)c(Cl)c1`, the results for the growth inhibition in assay [1] and in assay [4] were -4% and 92% (active), respectively. Further, the inhibition in assay [2] is 42%; in assay [3] it was 6%. The outcome in assay [5], in assay [6], in assay [7] and in assay [8] was inactive.
In the case of `CCOc1cc(C(=O)NC2CCN(Cc3ccccc3)C2)ccc1-c1nc2ccc(Cl)cc2[nH]1` (stereo not given), the growth inhibition in assay [1] was 60% (active); in assay [4], 98% (active). Besides, the inhibition in assay [2] is 7%; in assay [3] it was 6%. Moreover, the outcome in assay [5], in assay [6], in assay [7] and in assay [8] was inactive.
With `Cc1ccc(-c2nc(NC(=O)Nc3ccc(C(F)(F)F)cc3)sc2C)cc1Cl`, the growth inhibition was 86% (active) in assay [1] and 99% (active) in assay [4]. Also, the inhibition in assay [2] was 29%; in assay [3], -5%. Further, the outcome in assay [5], in assay [6], in assay [7] and in assay [8] was inactive.
Take `O=C(Nc1ccccc1Cc1ccccc1)c1ccccc1[N+](=O)[O-]`: the growth inhibition is 59% (active) in assay [1] and 98% (active) in assay [4]. In addition, the inhibition in assay [2] is -6%; in assay [3], 3%. Further, the result in assay [5], in assay [6], in assay [7] and in assay [8] was inactive.
In the case of `CCc1ccc(-n2c(NC(=O)c3ccccc3)nc3ccc(S(=O)(=O)NC(C)C(C)C)cc32)cc1` (stereo not given), the growth inhibition is -4% in assay [1] and 88% (active) in assay [4]. For the same compound, the values for the inhibition in assay [2] and in assay [3] were 48% and 0%, respectively. Further, the result in assay [5], in assay [6], in assay [7] and in assay [8] was inactive.
On to `CN(C)CCOc1cccc(-c2cnc(N)c(-c3nc4ccc(S(C)(=O)=O)cc4[nH]3)c2)c1`, for which the growth inhibition in assay [1] was 82% (active); in assay [4] it was 100% (active). Moreover, the inhibition in assay [2] is 39%; in assay [3] it was 1%. The outcome in assay [5], in assay [6], in assay [7] and in assay [8] was inactive.
Turning to `OC(CNCc1ccccc1Oc1ccccc1)c1cccc(C(F)(F)F)c1` (stereo not given), the growth inhibition in assay [1] is 98% (active); in assay [4], 104% (active). In addition, the inhibition in assay [2] was -1%; in assay [3], 10%. In addition, the outcome in assay [5], in assay [6], in assay [7] and in assay [8] was inactive.

The record behind these values is PubChem BioAssay.
